Assay results: PubChem BioAssay (NCI)
This is part of a sample that, as a whole, favours compounds with a hit. Of some 79,000 tested, about 15% had one in any assay. Unmarked numbers belong to inactive results. Calls of active or inactive are those of the source. No stated cut-off is given here; in the data, active means growth inhibition above about 70%; inactive means the rest.

Assays:
[1] = NCI Yeast Anticancer Drug Screen. Data for the rad50 strain (AID 155);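 further: 0% = growth of vehicle-only cultures of the same strain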; conditions: S. cerevisiae rad50 strain growth inhibition; at 50.0 µM; stronger effect = higher value
Summary of the method: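 Relative growth inhibition (compound vs vehicle) was measured in yeast with a defined repair-gene alteration.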

[2] = NCI Yeast Anticancer Drug Screen. Data for the mec2-1 strain (AID 157); conditions: S. cerevisiae mec2-1 strain, at 50.0 µM, stronger effect = higher value
Summary of the method: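 Test agents were screened against the mec2-1 yeast strain, with defined DNA repair or cell cycle alteration. Growth was scored as inhibition against vehicle-only controls.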

[3] = NCI Yeast Anticancer Drug Screen. Data for the sgs1 mgt1 strain (AID 161);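 further: 0% = growth of cultures given vehicle only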; conditions: S. cerevisiae sgs1 mgt1 strain, at 50.0 µM, stronger effect = higher value
Summary of the method: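 Genetically altered yeast, compound exposure, growth inhibition relative to vehicle.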

[4] = NCI Yeast Anticancer Drug Screen. Data for the cln2 rad14 strain (AID 165);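 further: 0% = growth equal to vehicle treated cultures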; conditions: S. cerevisiae cln2 rad14 strain, at 50.0 µM, stronger effect = higher value
Summary of the method: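 Growth of compound-exposed yeast (cln2 rad14 genotype) measured and expressed as inhibition relative to vehicle.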

[5] = NCI Yeast Anticancer Drug Screen. Data for the bub3 strain (AID 167); conditions: S. cerevisiae bub3 mutant strain, at 50.0 µM, stronger effect = higher value
Summary of the method: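 Screening used yeast with an engineered genetic alteration affecting cell cycle control. Compound-exposed cultures were compared with vehicle cultures, and reduced growth was taken as inhibition.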

[6] = NCI Yeast Anticancer Drug Screen. Data for the mlh1 rad18 strain (AID 175); conditions: S. cerevisiae mlh1 rad18 strain growth inhibition; at 50.0 µM; stronger effect = higher value
Summary of the method: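 In this whole-cell yeast screen, a strain with altered DNA damage repair is challenged with compound, and its growth is measured against matched vehicle-treated controls.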

Row | SMILES | growth inhibition [1] | growth inhibition [2] | growth inhibition [3] | growth inhibition [4] | growth inhibition [5] | growth inhibition [6]
1 | C1=Cc2c3c(c4c(c2C1)C=CC4)C=CC3 | -1.95% | -8.1% | -1.2% | -2.3% | -1.15% | 6.3%
2 | OC1CCCSc2ccccc21 (configuration not stated) | 19.6% | 1% | -4.8% | 8% | 2.8% | -1.45%
3 | COc1ccc(-c2cc(C(=O)O)c3cc4ccccc4cc3n2)cc1Br | 8.6% | -15.9% | 13.7% | 24.3% | 2.95% | 10.9%
4 | BrC12c3ccccc3C(Br)(c3ccccc31)c1ccccc12 | 5.95% | 5.6% | -3.15% | -7.4% | -5.3% | 6.2%
5 | CC(=O)NCCC(=O)NCCSC(C)=O | -15% | -12% | 18.9% | 6.15% | -3.35% | 9.25%
6 | c1ccc(COCCc2ccccn2)cc1 | -5.3% | -19.9% | -3.85% | -26.1% | -22.2% | -20.4%
7 | Cc1ccc(C(=O)NC(C)C)cc1N=NN(C)C | -34.2% | -42.1% | -46.9% | 9.7% | -31.7% | -32.2%
8 | CCOC(=O)NC(=O)c1cn(C2OC(CO)C(O)C2O)c(=O)[nH]c1=O (configuration not stated) | 10.3% | -18.6% | -16.6% | -5.9% | 28.6% | 44.5%
9 | COC(=O)c1cc(=O)n(C)c2ccc(OC)cc12 | 21.1% | 10.8% | -5.3% | 9.75% | 13.6% | 20.7%
10 | CCCCI(O)OS(=O)(=O)c1ccc(C)cc1 | 5.65% | 3.1% | -2.85% | -7.7% | -3.9% | -32.6%
11 | CCCCCCCC/C=C\CCCCCCCC(=O)OCC1CCCO1 (configuration not stated) | -6.8% | 4.7% | -26.6% | 69.2% | 33.6% | 4.45%
12 | COC(=O)CN(c1c(C)cc(C)c(N)c1C)S(=O)(=O)c1ccccc1 | 0.2% | 15.9% | 4.65% | 5.4% | -11.3% | -25.3%
13 | CCN(CC)C(=O)c1cccc2c1OCO2 | -17.7% | 13.6% | 2.35% | 0.25% | 1.4% | -9.6%
14 | CCc1ccc(NC(=O)C(c2ccccc2)c2ccccc2)cc1 | 8.6% | 13.3% | 2.35% | 11.8% | 20.6% | -9.1%
15 | Cc1cc(C(=O)C[n+]2ccccc2)c(CN2C(=O)c3ccccc3C2=O)c(=O)n1C | 14.8% | -14.3% | -3.9% | -19.1% | 6.3% | 6.55%
16 | COc1ccc(S(=O)(=O)N2OC2c2ccccc2)cc1 (configuration not stated) | -22.2% | 2.65% | 14.7% | 10% | 1.65% | -6%
17 | C/C(=N/O)c1ccc[nH]1 | -3.6% | 9% | -5.5% | 20.1% | 13.2% | 0.3%
18 | C1=NC(c2ccccc2)=CN(C2CCCCCCC2)C1(c1ccccc1)C1CCCCCCC1 (configuration not stated) | 40% | 72.2% (active) | 40.2% | 45.6% | 61.4% | 50.4%
19 | C=C(Cl)C(Br)(CCl)CCC(Cl)C(C)C (configuration not stated) (tested in a mixture with another compound) | 85% (active) | 86.3% (active) | 91% (active) | 91.5% (active) | 90.7% (active) | 73.8% (active)

Row | SMILES | growth inhibition [1] | growth inhibition [2] | growth inhibition [3] | growth inhibition [4] | growth inhibition [5] | growth inhibition [6]
20 | CCOC(OCC)C(N)=O | 2.75% | -12.1% | -1.6% | 11.3% | -6.3% | 2.65%
21 | CC(=O)Oc1ccc2cc(Br)ccc2c1N(C(C)=O)C(C)=O | 13.1% | -7.35% | 10.8% | -66.5% | 24.6% | -1.85%
22 | Cc1ccc(C(=O)/C(C#N)=C/Nc2c(C)n(C)n(-c3ccccc3)c2=O)cc1 | 17% | 23.6% | 20.1% | 12.8% | 19.5% | 26.5%
23 | CCCCCCCCCCCCCC(=O)OCCCC | -25.6% | -54.4% | -59.1% | -143% | -52% | -7.35%
24 | Cc1cc(=O)[nH]c(=S)n1-c1nc2ccccc2o1 | -11.2% | 7.65% | -0.8% | -9.55% | -27.6% | 12.8%
25 | CCC(=O)N1NC(=O)C(CC)(CC)C1=O | -1.95% | -26.2% | 11.1% | 10.7% | -2.3% | -35.6%
26 | Cc1ccc(NC(=O)Oc2ccc(Br)cc2Br)c([N+](=O)[O-])c1 | 9.3% | -1.5% | 13.7% | 11.2% | 4.55% | -6.9%
27 | CC(=O)OCC(=O)C1(C)CCC2(C)CCC3(C)C(=CC(=O)C4C5(C)CCC(=O)C(C)(C)C5CCC43C)C2C1 (configuration not stated) | -2.95% | -30.8% | 2.7% | -2.25% | 13.7% | 15.4%
28 | CC(=O)Nc1ccc(NC(=O)Nc2cccc(C(C)=O)c2)cc1 | 7.3% | 27.2% | 9.35% | 0.3% | 22.6% | 28.6%
29 | Cc1nc2ccccc2nc1CCO | -12.7% | -0.15% | -3.85% | -24.2% | -24.8% | -8.8%
30 | COC(=O)C1Cc2cc(OC)c(OC)cc2C(c2ccc(OC)c(OC)c2)C1C(N)=O (configuration not stated) | -7.9% | 11.3% | -8.3% | 0.25% | -0.9% | -1.95%
31 | CCOC(=O)c1[nH]c(C)c(C(=O)OC(C)(C)C)c1C | 4.55% | 14.8% | 0.35% | 10.4% | -4.65% | 0.45%
32 | CCOC(=O)N1CCCCC1 | -3.1% | 5% | 3.05% | -16.1% | -3.3% | 5.95%
33 | O=C(C(=O)c1cccs1)c1cccs1 | 3.1% | 9.05% | 34.4% | 6.15% | -17.5% | 22.5%
34 | C#CCN(C)C(C)=O | 25.3% | -3.3% | 5.1% | 10.8% | 6.45% | 13.6%
35 | C=C1C(=O)OC2/C=C(\C)C(OC(C)=O)C3OC3C(C)(O)CC(OC(=O)/C(C)=C/C)C12 (configuration not stated) | 3.35% | 2.2% | -15.4% | -5.2% | -29.7% | -13.1%
36 | CCC(C(O)c1ccc(Cl)cc1)C(O)(C(F)(F)F)C(F)(F)F (configuration not stated) | 99.4% (active) | 99.5% (active) | 99.6% (active) | 99.5% (active) | 99.3% (active) | 99.4% (active)
37 | CC(=O)OC(C)c1cc2c(s1)C(=O)c1sccc1C2=O (configuration not stated) | 88.6% (active) | 91% (active) | 88.8% (active) | 89% (active) | 89.3% (active) | 89.5% (active)
